# Laboratory results: PubChem BioAssay (NCATS)
# Inconclusive results are not listed. Where a call stands in place of a potency, no number is given. The source made the active and inactive calls. Calls come from the whole dose curve; as a rule, active = well fitted cell-killing curve with a large enough effect; inconclusive = small, poorly fitted or top-dose-only effect; inactive = flat fitted curve, though single readings scatter.
# Assay: Cell Viability - LYMP2-024 (AID 988); note: nearly all actives have a fitted effect of over 60% in size
# Settings: LYMP2-024 lymphoblastoid cell viability; series mostly up to 92.2 µM
# Source text: NIH Chemical Genomics Center [NCGC]
# NIH Molecular Libraries Screening Centers Network [MLSCN]
# National Institutes of Environmental Health Sciences [NIEHS]
# National Toxicology Program [NTP]
# We have developed a 1536-well cell-based assay for quantitative high throughput screening (qHTS) against a number of cell lines to determine in vitro cytotoxicity of small molecules. This particular assay uses a human lymphoblastoid cell line (LYMP2-024) purchased from Coriell Institute for Medical Research.
# NCGC Assay Protocol Summary:
# The CellTiter-Glo luminescent cell viability assay (Promega) is a homogeneous method to measure the number of viable cells in culture. The end point readout of this assay is based on quantitation of intracellular ATP, an indicator of metabolic activity, using the luciferase reaction. Luciferase catalyzes the oxidation of beetle Luciferin to oxyluciferin and light in the presence of ATP. The luminescent signal is proportional to amount of ATP present.
# Using the CellTiter-Glo luminescent cell viability assay, the amount of cellular ATP was measured in the lymphoblastoid cell line with complete culture medium following compound treatment for 24 hours. The assay was performed in opaque white Kalypsys 1536-well plates. In the screen, tetraoctylammonium bromide was used as positive control. Library compounds were measured for their ability to cause acute toxicity in the cell line, as reflected by a decrease in intracellular ATP levels, in a concentration-dependent manner. […] AC50 values were determined from concentration-response data modeled with the standard Hill equation.
# qHTS protocol for CellTiter Glo lymphoblastoid cellular assay
# [Step] [Parameter] [Value] [Description]
# 1. Reagent; 5 uL; 2500 lymphoblastoid cells/well
# 2. Time; 5 hr; 37 C incubation
# 4. Controls; 23 nL; Tetraoctylammonium bromide 6.4pM to 92 uM
# 5. Time; 24 hr; 37 C incubation
# 6. Reagent; 5 uL; CellTiter Glo reagent
# 7. Time; 30 min; Room Temperature
# 8. Detection; Luminescence; Viewlux plate reader
# Keywords: cell viability, cytotoxicity, lymphoblastoid cell line, luminescence, NTPHTS, NTPHTS_NCGC, NIEHS, DSSTox, MLSMR, MLSCN, NIH Roadmap, qHTS, NCGC
# Potency is the fitted concentration of half-maximal effect.
row,Compound,Potency
1,Nc1ccc(O)c([N+](=O)[O-])c1,inactive
2,COc1cc(/C=C/C(=O)CC(=O)/C=C/c2ccc(O)c(OC)c2)ccc1O,25.1 µM (active)
3,CN(C)c1ccc(C(=C2C=CC(=[N+](C)C)C=C2)c2ccccc2)cc1,0.199 µM (active)
4,c1cnc2c(c1)ccc1cccnc12,12.6 µM (active)
5,CC(C)NCC(O)COc1cccc2ccccc12 (centres undefined),inactive
6,c1ccc2sc(SSc3nc4ccccc4s3)nc2c1,inactive
7,NCCO,inactive
8,Nc1ccc([N+](=O)[O-])cc1O,inactive
9,CC1(C)S[C@@H]2[C@H](NC(=O)[C@H](N)c3ccccc3)C(=O)N2[C@H]1C(=O)O,inactive
10,O=C(O)c1cc(O)c(O)c(O)c1,inactive
11,N=C1N=C(N)c2cc3ccccc3cc21,39.8 µM (active)
12,O=c1cc(-c2ccccc2)oc2ccccc12,inactive
13,C#C[C@]1(O)CC[C@H]2[C@@H]3CCc4cc(O)ccc4[C@H]3CC[C@@]21C,inactive
14,Nc1nc2ccc([N+](=O)[O-])cc2s1,inactive
15,S=c1[nH]c2ccccc2s1,inactive
16,CN(C)CCC(c1ccc(Cl)cc1)c1ccccn1 (centres undefined),inactive
17,CCCOC(=O)c1ccc(O)cc1,inactive
18,O=C1CN(/N=C/c2ccc([N+](=O)[O-])o2)C(=O)N1,inactive
19,COc1cc(CNC(=O)CCCC/C=C/C(C)C)ccc1O,inactive
20,CN(C)c1ccc(N=NS(=O)(=O)O)cc1,inactive
21,CCCCCCCCCCCCCCCCCC(=O)O,inactive
22,O=C(O)/C=C\C(=O)O,inactive
23,Nc1ccc(O)c(C(=O)O)c1,inactive
24,CN1CCC[C@H]1c1cccnc1,inactive
